# In PubChem BioAssay AID588689 (Southern Research Specialized Biocontainment Screening …, 2011):
# In all, about 340,000 compounds went through this assay and about 1,000 (0.29%) were called active. Cut-off read from the data, not from the text of the source: inconclusive = inhibition above about 29% without an active follow-up result; inactive = below that. Only a sample is shown. Potency and affinity values are given separately.
# Biological target: Genome polyprotein (Dengue virus type 2 (strain 16681-PDK53)) (UniProt P29991)
# Test: Dengue-2 NS5 methyltransferase inhibitors, primary screen, biochemical, confirmation dose response (AID 588689)
# Settings: Dengue-2 NS5 methyltransferase capping enzyme assay, at 25 µM, stronger effect = higher value
# [1] = measured here: pilot screen replicate inhibition
Structure (SMILES),inhibition,inhibition [1]
O=C(Nc1ccccc1)N1CCNCC1,-6.32% (inactive),
CC1(C)OC1(C#N)c1ccccc1 (stereo not drawn),-5.44% (inactive),
CCN(CC)S(=O)(=O)c1ccc(Nc2ccc(-c3ccc4c(c3)OCCO4)nn2)cc1,-4.94% (inactive),
CC(=O)N1CCN(c2ccc(NC(=S)NC(=O)c3ccc(C)c([N+](=O)[O-])c3)cc2)CC1,-2.35% (inactive),
O=C(NC(=O)c1cc([N+](=O)[O-])ccc1Cl)C1=C(N2CCCC2)COC1=O,-8.37% (inactive),
Cn1c(=N)c(S(=O)(=O)c2ccccc2)cc2c(=O)n3ccccc3nc21,-8.12% (inactive),
CCOC(=O)C1(C)/C(=N/Nc2ccc(Cl)cc2)C(=O)C(=O)N1c1ccccc1 (stereo not drawn),3.28% (inactive),
CCOC(=O)C1(C)/C(=N/Nc2ccccc2Cl)C(=O)C(=O)N1c1ccccc1 (stereo not drawn),-3.23% (inactive),
COC(C[C@@H](O)C[C@H](O)[C@@H](C)OCc1ccccc1)OC,-8.19% (inactive),
CC/C(=N/NC(=O)c1ccc2c(c1)OCO2)c1ccccc1O,3.08% (inactive),
Cc1cccc(CN2CCN(CC(=O)N3CCCC3)C2=O)c1,-5.66% (inactive),
CC(=O)C1=C(O)C(=O)N(c2cc(C(C)(C)C)on2)C1c1ccc(Br)cc1 (stereo not drawn),13.1% (inactive),
CC(=O)C1=C(O)C(=O)N(Cc2cccnc2)C1c1ccc(C(C)C)cc1 (stereo not drawn),-5.44% (inactive),
CC1=NNC(=O)C1C(c1ccccc1)C(C#N)C#N (stereo not drawn),-4.84% (inactive),
CC1=NNC(=O)C1C(c1ccc(F)cc1)C(C#N)C#N (stereo not drawn),-10.2% (inactive),
CC1=NN(Cc2ccccc2)C(=O)C1C(c1ccncc1)C(C#N)C#N (stereo not drawn),13.5% (inactive),
Cc1cccc(CN2CCN(C(c3ccccc3)c3ccc(Cl)cc3)CC2)c1 (stereo not drawn),2.93% (inactive),
S=C(N/N=C/c1ccc(Br)cc1)N1CCCCC1,2.36% (inactive),
CC(C)c1ccc(S(=O)(=O)N2CCN(C(=O)CCNS(=O)(=O)c3ccccc3F)CC2)cc1,2.2% (inactive),
CCN1CCN(C(=O)/C=C/c2ccc(OC)cc2)CC1,0% (inactive),-2.12%
CCn1c([N+](=O)[O-])nc2c1c(=O)[nH]c(=O)n2C,-10.1% (inactive),
Cc1ccc(SC(CC(=O)c2ccc(C)cc2)C(=O)O)cc1 (stereo not drawn),16.8% (inactive),
Cc1ccc(SC(CC(=O)c2ccc(F)cc2)C(=O)O)cc1 (stereo not drawn),0% (inactive),
CSc1ccccc1OCc1cc(C(=O)N2CCN3CCCC3C2)no1 (stereo not drawn),-0.87% (inactive),
COc1cc([N+](=O)[O-])ccc1-c1ccc(/C=C2\C(=O)ON=C2c2ccccc2)o1,30.1% (inactive),

Structure (SMILES),inhibition,inhibition [1]
Cc1ccc(/C=C2/C(=O)ON=C2c2ccccc2)o1,19.3% (inactive),
O=C1ON=C(c2ccccc2[N+](=O)[O-])/C1=C/c1cccc([N+](=O)[O-])c1O,-2.21% (inactive),
O=C1ON=C(c2ccc(Cl)c([N+](=O)[O-])c2)/C1=C/c1cccc([N+](=O)[O-])c1O,-5.11% (inactive),
O=C1/C(=C\c2ccc(-c3ccccc3[N+](=O)[O-])o2)C(c2ccccc2)=NN1c1ccccc1,68.8% (inactive),
COc1ccc(-c2ccc(/C=C3\C(=O)N(c4ccccc4)N=C3c3ccccc3)o2)c([N+](=O)[O-])c1,6.61% (inactive),
COc1ccc(OCC(=O)N2CCCC2=O)c([N+](=O)[O-])c1,0.65% (inactive),
CC(C)CC(NC(=O)C(NC(=O)OC(C)(C)C)C(C)C)C(=O)N1CCCC1C(N)=O (stereo not drawn),-8.35% (inactive),
COc1cccc(-c2noc(CCC(=O)NCC3CCCO3)n2)c1 (stereo not drawn),1.45% (inactive),
CNC[C@@H]1OCc2cnnn2CCCC(=O)N([C@H](C)CO)C[C@H]1C,2.27% (inactive),
O=C(CCNC(=O)c1ccc([N+](=O)[O-])cc1)Oc1ccc(F)c(F)c1,-4.42% (inactive),
CCOC(=O)Cn1cnc2sc3c(c2c1=O)CCC3,-3.92% (inactive),
Cn1ccnc1SCC(=O)Nc1cc(F)ccc1F,-1.95% (inactive),
COC1=CC(=O)c2ccccc2C1=O,0.72% (inactive),
COc1cccc2c1C(=O)C=C(C)C2=O,5.85% (inactive),
Cc1ccc(C)c(OCC(O)CN2CCc3ccccc3C2)c1C (stereo not drawn),-0.98% (inactive),
CNS(=O)(=O)c1cccc(C(=O)NCC(c2ccco2)N(C)C)c1 (stereo not drawn),-4.17% (inactive),
Cc1ccc(NC(=O)COC(=O)C2C3CC4OC(=O)C2C4C3)cc1 (stereo not drawn),-4.16% (inactive),
COc1ccc(N2CC(C(=O)OCC(=O)Nc3cccc(C)c3)CC2=O)cc1 (stereo not drawn),-2.68% (inactive),
CCC(c1ccc(O)cc1)C(CC)c1ccc(O)cc1 (stereo not drawn),-4.4% (inactive),
CCC(c1ccc(O)c(O)c1)C(CC)c1ccc(O)c(O)c1 (stereo not drawn),-0.78% (inactive),
O=C(O)c1ccccc1SCc1csc(-c2ccccc2)n1,-4.89% (inactive),
O=C(Cc1ccc(Br)cc1)NCCCn1ccnc1,-12.3% (inactive),
O=C(c1ccccc1NS(=O)(=O)c1cccc([N+](=O)[O-])c1)N1CCCC1,-1.62% (inactive),
CC(=O)Nc1ccccc1NS(=O)(=O)c1ccc(Cl)cc1,-10.2% (inactive),
CCc1ccc(S(=O)(=O)NC(CC(=O)O)c2ccccc2)cc1 (stereo not drawn),-2.12% (inactive),

Structure (SMILES),inhibition,inhibition [1]
COC(=O)CNC(c1ccccc1)c1cc(Br)ccc1NS(=O)(=O)c1ccccc1 (stereo not drawn),-1.28% (inactive),
CC(=O)Nc1ccccc1NS(=O)(=O)c1cccc([N+](=O)[O-])c1,-5.88% (inactive),
Cc1oc2c(cc(NS(=O)(=O)c3ccc(Cl)cc3)c3ccccc32)c1C(=O)O,14.3% (inactive),
Cc1ccc(S(=O)(=O)Nc2ccc(Br)cc2C(NCC(=O)O)c2ccccc2)cc1 (stereo not drawn),-7.12% (inactive),
CCc1ccc(S(=O)(=O)Nc2ccc(O)c3ccccc23)cc1,36.9% (inactive),
COc1ccccc1OCC(=O)OCC(=O)NC1CCCCC1,1.94% (inactive),
Cc1ccc(CNC(=O)C(C)C2Sc3ccccc3NC2=O)cc1 (stereo not drawn),3.04% (inactive),
CC(=O)c1ccc(S(=O)(=O)N2CCN(c3nn(C)c(=O)n(C)c3=O)CC2)cc1,-1.46% (inactive),
CCn1nc(C(=O)Nc2cccc(S(=O)(=O)N3CCCC3)c2)c2ccccc2c1=O,-8.08% (inactive),
Cc1nc(CC(=O)NNS(=O)(=O)c2cccc(Cl)c2Cl)cs1,-1.61% (inactive),
CN(C(=O)COC(=O)c1ccc(Cl)s1)C1(C#N)CCCCC1,-4.33% (inactive),
Cc1ccc(S(=O)(=O)N(C)CCCC(=O)N2CCOCC2)cc1,-2.14% (inactive),
O=C(OCc1ccc(F)cc1)c1ccc2c(c1)-c1ccccc1C2=O,6.7% (inactive),
CCOC(=O)c1ccc(COC(=O)c2ccc3c(c2)-c2ccccc2C3=O)cc1,13.5% (inactive),
O=C(CCS(=O)(=O)c1ccc(Br)cc1)Nc1ccc(Br)cc1F,-13.3% (inactive),
Cc1cc(C)n2nc(SCC(=O)N(C)c3c(N)n(Cc4ccccc4)c(=O)[nH]c3=O)nc2n1,-7.52% (inactive),
CCOC(=O)N/N=C/c1cc(C)n(-c2cccc3ccccc23)c1C,1.3% (inactive),
Cc1cc(C)n(CC(=O)NC2CCCCC2C)c(=O)c1C#N (stereo not drawn),-0.74% (inactive),
O=C1C=C(N2CCOCC2)c2ccccc2C1=O,9.17% (inactive),
NC1=CC(=O)C(=O)c2ccccc21,27.9% (inactive),
COc1ccc(C(C)=O)cc1CSc1nc2cc(C(=O)O)ccc2c(=O)n1Cc1ccccc1,4.46% (inactive),
O=C(CSc1nncs1)NCCNC(=O)CSc1nncs1,-2.96% (inactive),
Cc1[nH]n(-c2ccccc2)c(=O)c1Sc1ccc(Cl)cc1,13.9% (inactive),
Cc1[nH]n(C(C)(C)C)c(=O)c1Sc1ccccc1,-11.6% (inactive),
CC(C)(C)c1ccc(-c2nc(C=O)c3ccccn23)cc1,0% (inactive),

Structure (SMILES),inhibition,inhibition [1]
N#C/C(=C/c1cccc([N+](=O)[O-])c1)C(=O)Nc1ccccc1O,5.78% (inactive),
N#C/C(=C\c1ccccc1)C(=O)NNS(=O)(=O)c1ccc(Br)cc1,13.6% (inactive),
COC(CNC(=O)c1coc2nc3ccccc3nc12)OC,-7.62% (inactive),
COC(CNC(=O)c1cccnc1)OC,-7.01% (inactive),
O=[N+]([O-])c1ccc(CN2CCC(Cc3ccccc3)CC2)cc1,-6.79% (inactive),
CCN1CCN(CCCNC(=O)CNC(=O)c2nn(-c3ccc(OC)cc3)c(=O)c3ccccc23)CC1,0.79% (inactive),
CCCCCc1nnc(N)s1,0% (inactive),
CN1CCN(NC(=O)CSc2ccc(Cl)cc2Cl)CC1,-10.7% (inactive),
CCOC(=O)c1c(C)nc2c(c1-c1cc(OC)ccc1OC)C(=O)c1ccccc1-2,0% (inactive),3.65%
CCOC(=O)c1c2c(n(Cc3ccccc3)c1C)C(=O)C(=O)c1ccccc1-2,25.5% (inactive),
Cc1ccc(NC2=CC(=O)C(=O)c3ccccc32)cc1,54.8% (inactive),5.15%
O=C1C=C(Nc2ccc(F)cc2)c2ccccc2C1=O,0.37% (inactive),
CC(C)(C)c1ccc(C2(C)NC(=O)N(CC(=O)c3ccc[nH]3)C2=O)cc1 (stereo not drawn),-2.04% (inactive),
CC(OC(=O)c1cccc(-n2cnnn2)c1)c1nc2ccccc2c(=O)[nH]1 (stereo not drawn),-3.65% (inactive),
CC(=O)OCC1=C(C(=O)O)N2C(=O)C(NC(=O)CCn3nc(C)c(Cl)c3C)C2SC1 (stereo not drawn),0.78% (inactive),
CC(=O)OCC1=C(C(=O)O)N2C(=O)[C@@H](NC(=O)Cc3ccccc3)[C@H]2SC1,-1.45% (inactive),
O=C(O)c1cccc(NC(=O)c2ccc3c(c2)C(=O)N(Cc2ccco2)C3=O)c1,-0.72% (inactive),
Cc1nn(-c2ccccc2)c(Cl)c1/C=C1\SC(=S)N(C)C1=O,4.37% (inactive),
O=C(O)CCCN1C(=O)/C(=C\c2ccco2)SC1=S,47.7% (inactive),
O=C1NC(=O)/C(=C/c2ccccc2OCc2ccccc2)S1,11.6% (inactive),
Cc1nn(-c2ccccc2)c(Cl)c1/C=C1\C(=O)N(C)C(=S)N1C,-12.7% (inactive),
O=C(O)CCCCN1C(=O)/C(=C\c2ccc(OCc3ccccc3)c(OCc3ccccc3)c2)SC1=S,6.5% (inactive),
O=C1NC(=O)/C(=C\c2ccccc2OCc2ccccc2)S1,-0.78% (inactive),
O=C(O)COc1ccccc1/C=C1\SC(=O)N(Cc2ccc(F)cc2)C1=O,8.1% (inactive),
CN1C(=O)/C(=C\c2ccccc2OCc2ccccc2)SC1=S,-2.61% (inactive),
